Experimental findings from PubChem BioAssay are described below.

The nature of assay [1]: E. coli DRC41 culture turbidity changes, primary screen, E. coli filamentation inducer project, strain DRC41, OD650, 48 h (AID 1152).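 Note: E. coli MC1000 strain DRC41 lacking acrAB efflux pump and sulA.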 The following applies: E. coli DRC41 (acrAB sulA), higher = more signal, called active from +8 up or from −8 down.
A short description of assay [2]: small-molecule binders of probe aLefty1, primary screen, biochemical, small-molecule microarray, 635/667 nm fluorescence (AID 1153).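 Note: score merges spot fluorescence with signal-to-noise ratio from the scanned slide images.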 The following applies: higher = more signal.
Assay [3] in a line: PSAC antagonists in infected red cells, primary screen, cell-based, P. falciparum Indochina, OD700, 1 h (AID 1154). The following applies: P. falciparum Indochina infected RBC osmotic lysis, higher = more signal, called active from +8 up or from −8 down.
The nature of assay [4]: PSAC antagonists in infected red cells, primary screen, cell-based, P. falciparum Indochina, OD700, 2 h (AID 1155).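 Note: lysis reports solute entry through the parasite surface anion channel PSAC; channel blockers reduce lysis of infected cells.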 Conditions: P. falciparum Indochina infected erythrocytes, osmotic lysis OD700; higher = more signal, called active from +8 up or from −8 down.
Assay [5] in a line: osmotic lysis modulators in infected erythrocytes, primary screen, PSAC antagonist project, cell-based, P. falciparum Indochina, OD700, 3 h (AID 1156). The following applies: higher = more signal, called active from +8 up or from −8 down.
A short description of assay [6]: PSAC antagonists in infected red cells, primary screen, cell-based, P. falciparum Indochina, OD700, 18 h (AID 1157). The following applies: P. falciparum Indochina infected erythrocytes, osmotic lysis OD700, 18 h; higher = more signal, called active from +8 up or from −8 down.
The nature of assay [7]: modulators of S6 phosphorylation in cells, primary screen, cell-based, A549, cytoblot, luminescence, serum-stimulated (AID 1158).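 Note: serum-stimulated A549 lung adenocarcinoma cells; signal is phosphorylated S6 detected by cytoblot immunostaining with HRP secondary.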 Conditions: A549 phospho-S6 cytoblot, 5 h, higher = more signal.
In assay [8] the target is NADPH oxidase 2 (Homo sapiens) (UniProt P04839). The experiment in a line: NOX2-dependent H2O2 signal modulators, primary screen, NOX inhibitor project, cell-based, HEK293-NOX2, PMA-stimulated, Amplex Red fluorescence (AID 1159). Note: test concentration not given here. Conditions: 45 min, higher = more signal, called active from +8 up or from −8 down.
For assay [9], the target named is NADPH oxidase 4 (Homo sapiens) (UniProt Q9NPH5). Kind of assay: NOX4-dependent H2O2 signal modulators, primary screen, NOX inhibitor project, cell-based, HEK293-NOX4, tetracycline-induced, Amplex Red fluorescence (AID 1160). The following applies: 45 min, higher = more signal, called active from +8 up or from −8 down.
The target in assay [10] is NADPH oxidase 5 (Homo sapiens) (UniProt Q96PH1). Kind of assay: NOX5-dependent H2O2 signal modulators, primary screen, NOX inhibitor project, cell-based, HEK293-NOX5, Amplex Red fluorescence (AID 1161). The following applies: HEK293-NOX5, ionomycin, 45 min, higher = more signal.

Active and inactive are the calls of the source.

Sequence of NADPH oxidase 5 (Homo sapiens) (Q96PH1 whole entry, looked up): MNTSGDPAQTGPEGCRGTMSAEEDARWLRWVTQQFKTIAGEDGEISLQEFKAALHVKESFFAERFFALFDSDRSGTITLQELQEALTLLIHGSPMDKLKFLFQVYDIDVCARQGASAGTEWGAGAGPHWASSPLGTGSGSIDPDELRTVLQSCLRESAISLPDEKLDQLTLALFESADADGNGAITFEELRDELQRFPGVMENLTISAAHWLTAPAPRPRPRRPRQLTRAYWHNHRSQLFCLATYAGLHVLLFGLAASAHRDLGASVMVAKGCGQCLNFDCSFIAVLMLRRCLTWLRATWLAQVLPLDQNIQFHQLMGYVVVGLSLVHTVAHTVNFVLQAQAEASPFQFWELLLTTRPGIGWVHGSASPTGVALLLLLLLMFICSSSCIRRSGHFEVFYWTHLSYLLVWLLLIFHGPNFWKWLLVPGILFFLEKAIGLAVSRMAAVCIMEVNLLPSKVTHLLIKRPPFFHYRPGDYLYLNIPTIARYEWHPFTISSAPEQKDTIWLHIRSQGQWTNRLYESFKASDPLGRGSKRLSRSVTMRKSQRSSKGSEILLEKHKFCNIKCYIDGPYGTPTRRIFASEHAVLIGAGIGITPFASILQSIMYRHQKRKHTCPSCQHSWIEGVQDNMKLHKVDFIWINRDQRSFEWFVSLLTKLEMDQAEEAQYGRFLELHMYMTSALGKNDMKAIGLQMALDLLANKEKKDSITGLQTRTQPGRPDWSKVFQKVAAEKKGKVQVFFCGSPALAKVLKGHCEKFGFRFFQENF
Sequence of NADPH oxidase 4 (Homo sapiens) (Q9NPH5 whole entry, looked up): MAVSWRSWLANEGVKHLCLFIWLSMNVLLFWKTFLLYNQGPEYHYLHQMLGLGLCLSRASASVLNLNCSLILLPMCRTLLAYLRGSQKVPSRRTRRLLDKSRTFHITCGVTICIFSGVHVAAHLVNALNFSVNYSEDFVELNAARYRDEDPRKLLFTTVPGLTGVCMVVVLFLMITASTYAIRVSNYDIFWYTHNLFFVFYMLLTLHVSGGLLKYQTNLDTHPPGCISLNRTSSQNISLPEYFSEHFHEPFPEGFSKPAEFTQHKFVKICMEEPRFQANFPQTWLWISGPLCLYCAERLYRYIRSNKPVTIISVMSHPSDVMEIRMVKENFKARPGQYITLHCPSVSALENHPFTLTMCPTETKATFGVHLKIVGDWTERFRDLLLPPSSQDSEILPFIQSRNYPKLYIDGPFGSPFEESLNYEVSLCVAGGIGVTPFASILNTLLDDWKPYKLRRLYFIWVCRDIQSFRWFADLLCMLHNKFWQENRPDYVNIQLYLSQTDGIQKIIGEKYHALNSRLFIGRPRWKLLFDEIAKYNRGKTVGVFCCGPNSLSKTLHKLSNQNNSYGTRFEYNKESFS
Sequence of NADPH oxidase 2 (Homo sapiens) (P04839 whole entry, looked up): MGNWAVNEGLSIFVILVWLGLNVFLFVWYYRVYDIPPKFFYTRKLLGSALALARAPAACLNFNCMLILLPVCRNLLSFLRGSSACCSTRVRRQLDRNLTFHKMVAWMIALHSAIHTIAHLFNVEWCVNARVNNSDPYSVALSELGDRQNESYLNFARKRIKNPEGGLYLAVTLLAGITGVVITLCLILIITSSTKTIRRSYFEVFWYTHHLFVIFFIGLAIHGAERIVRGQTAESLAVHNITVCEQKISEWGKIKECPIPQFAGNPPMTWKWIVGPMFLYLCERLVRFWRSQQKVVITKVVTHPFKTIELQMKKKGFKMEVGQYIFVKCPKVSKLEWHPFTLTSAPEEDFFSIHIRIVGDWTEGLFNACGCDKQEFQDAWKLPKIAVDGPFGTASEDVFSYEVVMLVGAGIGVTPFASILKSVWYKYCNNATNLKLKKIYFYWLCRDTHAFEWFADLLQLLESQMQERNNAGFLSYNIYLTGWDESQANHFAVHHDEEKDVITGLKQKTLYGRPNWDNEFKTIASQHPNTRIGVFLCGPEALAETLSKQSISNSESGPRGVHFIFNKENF

For the compound `C[C@@H]1ON(c2ccccc2)[C@H](c2ccccc2)[C@H]1C(=O)N1C(=O)OC[C@H]1Cc1ccccc1`, the z-score in assay [1] was 0.848 (inactive); in assay [3] it was 1.66 (inactive); in assay [4], 0.282 (inactive); in assay [5], -0.13 (inactive); in assay [6] it was 0.379 (inactive); in assay [7], 0.389. Moreover, the values for the z-score in assay [8], in [9] and in [10] were 0.0547 (inactive), -0.104 (inactive) and -1.37, respectively. The same compound displayed a composite z-score in assay [2] of -0.294.
As to `CC(C)NC(=O)[C@@]1(Cc2ccccc2I)c2ccccc2C(=O)N(Cc2ccccc2C(F)(F)F)[C@H]1c1ccc(CO)cc1`, the z-score in assay [1] was 0.267 (inactive); in assay [3], 5.93 (inactive); in assay [4], 1.82 (inactive); in assay [5] it was 0.602 (inactive); in [6], 1.19 (inactive); in assay [7], -0.171. For the same compound, the figures for the z-score in assay [8], in [9] and in assay [10] were 1.12 (inactive), -0.213 (inactive) and 2.3, respectively. This compound showed a composite z-score in assay [2] of 0.243.
On to `COc1cc(C(O)C2C=CC3C(=O)N(C)C(=O)C3N2NC(=O)OC(C)(C)C)cc(OC)c1OC` (stereo not given), for which the z-score was -1.47 (inactive) in [1]; -0.249 (inactive) in assay [3]; 1 (inactive) in [4]; -0.226 (inactive) in [5]; 1.12 (inactive) in assay [6]; -1.27 in assay [7]. In addition, the z-score in [8] is -0.231 (inactive); in assay [9], -0.726 (inactive); in [10], -1.48. This compound had a composite z-score in assay [2] of 0.733.
Take `CCCC=C(CCC)[C@@H](NS(=O)(=O)c1ccccc1)c1ccc(C(F)(F)F)cc1`: the z-score was -1.51 (inactive) in assay [1]; 4.38 (inactive) in assay [3]; 1.07 (inactive) in assay [4]; 0.482 (inactive) in [5]; 0.983 (inactive) in assay [6]; -0.0787 in [7]. Moreover, the z-score in [8] was -0.818 (inactive); in assay [9], -1.19 (inactive); in assay [10], 2.67. In [2], the composite z-score is 0.775.
For `CCOc1cc(C(O)C2C=CC3C(=O)NC(=O)C3N2Nc2ccccn2)ccc1O` (stereo not given), the z-score is -1.17 (inactive) in [1]; -0.251 (inactive) in assay [3]; 0.519 (inactive) in assay [4]; -0.195 (inactive) in assay [5]; 0.828 (inactive) in [6]; -1.27 in assay [7]. Moreover, the z-score was -1.35 (inactive) in assay [8], -3.69 (inactive) in assay [9] and -1.57 in [10]. The composite z-score in assay [2] turned out to be 0.0253.
Take `NC(=O)NCC#Cc1ccc2c(c1)[C@]1(C(=O)N2)[C@H](c2ccc(O)cc2)N2[C@H](c3ccccc3)[C@H](c3ccccc3)OC(=O)[C@H]2[C@@H]1C(=O)NC[C@H](O)c1ccccc1`: the z-score is 0.578 (inactive) in assay [1]; -0.0501 (inactive) in assay [3]; 0.647 (inactive) in assay [4]; 0.223 (inactive) in [5]; 0.363 (inactive) in [6]; -0.328 in [7]. Besides, the z-score was 0.251 (inactive) in assay [8], -0.258 (inactive) in assay [9] and -0.0927 in assay [10]. The compound further had a composite z-score in assay [2] of -0.316.
Turning to `C=CC[C@]1(C(=O)N(C)C)N=C(c2ccc(OCCCO)cc2)O[C@H]1c1ccccc1`, the z-score was 1.17 (inactive) in assay [1]; 28.3 (active) in assay [3]; 17.7 (active) in [4]; 3.55 (inactive) in assay [5]; 1.46 (inactive) in assay [6]; 1.41 in assay [7]. Also, the z-score in assay [8] was -2.39 (inactive); in assay [9], -0.252 (inactive); in [10], -4.75. Moreover, the composite z-score in [2] amounted to 0.325.
In the case of `O=C1C[C@@](C(=O)O)(c2ccc([N+](=O)[O-])cc2)[C@@H](c2ccc(CO)cc2)N1CC12CC3CC(CC(C3)C1)C2`, the z-score in assay [1] was -0.146 (inactive); in [3], 6.47 (inactive); in [4] it was 0.964 (inactive); in assay [5], 2.67 (inactive); in assay [6], 0.279 (inactive); in [7] it was 0.469. In addition, the z-score in assay [8] was -0.545 (inactive); in assay [9] it was -2.72 (inactive); in assay [10] it was -1.01. The composite z-score in assay [2] was determined as 0.0041.
Consider `C=C[C@H](C)[C@H](OC(=O)Nc1ccc(SC)cc1)c1ccc(O)c2ccccc12`, for which the z-score in assay [1] is -1.61 (inactive); in [3], 28.9 (active); in assay [4], 10.2 (active); in [5], 2.13 (inactive); in assay [6], 0.867 (inactive); in [7], 0.451. For the same compound, the figures for the z-score in assay [8], in assay [9] and in [10] were -5.46 (inactive), -0.825 (inactive) and 1.76, respectively. This compound had a composite z-score in [2] of -1.01.
With `COC(=O)[C@@]1(Cc2ccc(OC)cc2)[C@H]2c3cc(C(=O)N4CCCC4)n(CCc4ccc(O)c(OC)c4)c3C[C@H]2CN1C(=O)c1ccccc1`, the z-score is -1.82 (inactive) in assay [1]; 2.81 (inactive) in assay [3]; 0.626 (inactive) in assay [4]; 0.394 (inactive) in [5]; 0.594 (inactive) in [6]; 0.389 in assay [7]. For the same compound, the values for the z-score in [8], in assay [9] and in [10] were -0.124 (inactive), -1.39 (inactive) and -2.06, respectively. The composite z-score in [2] was 0.128.
On to `C[C@H]1ON(c2ccccc2)[C@@H](c2ccccc2)[C@@H]1C(=O)N1C(=O)OC[C@@H]1c1ccccc1`, for which the z-score in assay [1] is 0.319 (inactive); in assay [3], 1.66 (inactive); in [4] it was 0.895 (inactive); in [5], -0.372 (inactive); in assay [6], 0.28 (inactive); in assay [7], 0.238. Moreover, the z-score in assay [8] is 0.198 (inactive); in assay [9], -0.28 (inactive); in [10], -0.654. In addition, the composite z-score in assay [2] was -0.0141.
Take `NC(=O)NCC#Cc1ccc2c(c1)[C@]1(C(=O)N2)[C@H](c2ccc(O)cc2)N2[C@H](c3ccccc3)[C@H](c3ccccc3)OC(=O)[C@H]2[C@@H]1C(N)=O`: the z-score is 0.373 (inactive) in assay [1]; 0.792 (inactive) in [3]; 0.215 (inactive) in assay [4]; 1.15 (inactive) in [5]; 0.319 (inactive) in assay [6]; 0.112 in [7]. Moreover, the z-score in [8] was 0.408 (inactive); in assay [9] it was -0.571 (inactive); in [10], -0.72. Moreover, in [2], the composite z-score was -0.127.
